From the supplement of paper PMC11865577
Counter-ions that a name gives are not always drawn.

Tests used:
Experiment in all cases: normalised indicator fluorescence (fraction of RNA + indicator signal without compound); higher = less displacement of indicator (weaker competition)
Conditions in all cases: compound concentration: 5 uM, 30 min
hsa-mir-191 loop = tested on: hsa-mir-191 loop
Outline: (§1)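 For the displacement screen, RNA and a TO-PRO-1 or TO-PRO-3 indicator were held in 20 mM phosphate pH 7.0 with 20 mM NaCl and 80 mM KCl in 96-well plates. After adding 0.25 μL of each 1 mM DMSO stock (about 5 uM final) and waiting 30 min, fluorescence was measured on an Infinite 200 PRO with excitation at 485 or 620 nm. Each value is the mean of two independent experiments, expressed as blank-subtracted indicator fluorescence relative to the no-compound RNA-plus-indicator signal.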

hsa-mir-21 loop = tested on: hsa-mir-21 loop
Outline: as §1

hsa-mir-221 loop = tested on: hsa-mir-221 loop
Outline: as §1

hsa-mir-374a loop = tested on: hsa-mir-374a loop
Outline: as §1

hsa-mir-6850 loop = tested on: hsa-mir-6850 loop
Outline: as §1

[1] = indicator: TO-PRO-1 0.1 uM, RNA concentration: 0.1 uM
[2] = indicator: TO-PRO-3 0.5 uM, RNA concentration: 0.5 uM

| SMILES | normalised indicator fluorescence (hsa-mir-191 loop; [1]) | normalised indicator fluorescence (hsa-mir-191 loop; [2]) | normalised indicator fluorescence (hsa-mir-21 loop; [1]) | normalised indicator fluorescence (hsa-mir-21 loop; [2]) | normalised indicator fluorescence (hsa-mir-221 loop; [1]) | normalised indicator fluorescence (hsa-mir-221 loop; [2]) | normalised indicator fluorescence (hsa-mir-374a loop; [1]) | normalised indicator fluorescence (hsa-mir-374a loop; [2]) | normalised indicator fluorescence (hsa-mir-6850 loop; [1]) | normalised indicator fluorescence (hsa-mir-6850 loop; [2]) |
| --- | --- | --- | --- | --- | --- | --- | --- | --- | --- | --- |
| NC(=O)c1ccccc1Nc1ccnc(Nc2cccc(O)c2)n1 | 0.949 | 1.02 | 0.974 | 1.02 | 0.967 | 0.979 | 1.12 | 1.2 | 0.993 | 1.04 |
| CO[C@H]1/C=C/O[C@@]2(C)Oc3c(C)c(O)c4c(c3C2=O)C2=NC3(CCN(CC(C)C)CC3)NC2=C(NC(=O)/C(C)=C\C=C\[C@H](C)[C@H](O)[C@@H](C)[C@@H](O)[C@@H](C)[C@H](OC(C)=O)[C@@H]1C)C4=O [Rifabutin] | 1.04 | 1.01 | 1.03 | 0.969 | 0.997 | 1.01 | 1.34 | 1.04 | 0.991 | 1.07 |
| NNC(=O)c1ccncc1 [Isoniazid] | 1.01 | 1.06 | 0.967 | 1.07 | 0.976 | 1.01 | 1.01 | 1.07 | 0.921 | 1.09 |
| C[C@@H]1O[C@@H](O[C@@H]2[C@@H](O)[C@H](OCCc3ccc(O)c(O)c3)O[C@H](CO)[C@H]2OC(=O)/C=C/c2ccc(O)c(O)c2)[C@H](O)[C@H](O)[C@H]1O [Verbascoside] | 1.1 | 1.02 | 1.13 | 1.01 | 1.07 | 0.949 | 1.46 | 1.14 | 1.02 | 1.02 |
| COc1ccc(O)cc1 [4-Methoxyphenol] | 0.962 | 1.17 | 0.99 | 1.05 | 1.08 | 1.04 | 1.19 | 1.14 | 0.977 | 1.11 |
| COC1=C2C[C@@H](C)C[C@H](OC)[C@H](O)[C@@H](C)/C=C(\C)[C@H](OC(N)=O)[C@@H](OC)/C=C\C=C(/C)C(=O)NC(=CC1=O)C2=O [Geldanamycin] | 1.09 | 1.08 | 1.04 | 1.05 | 1.04 | 1.09 | 1.11 | 1.31 | 1.09 | 1.02 |
| O=C(Nc1ccc2[nH]nc(-c3ccncc3)c2c1)[C@@H]1CCN(CC(=O)N2CCN(c3ccc(-c4ncccn4)cc3)CC2)C1 | 1.05 | 1.02 | 1.02 | 1 | 1.04 | 1 | 1.09 | 1.16 | 0.931 | 0.89 |
| O=C(O)/C=C/c1ccc(Cn2ccnc2)cc1 [Ozagrel hydrochloride] | 0.95 | 0.992 | 1.01 | 1.02 | 1 | 0.921 | 1.07 | 1.12 | 1.02 | 1.03 |
| O=C1CCc2ccccc2C1 [Beta-Tetralone] | 1.04 | 1.06 | 1.05 | 1.04 | 1.04 | 1.06 | 1.07 | 1.02 | 0.996 | 1.08 |
| O=c1cc(-c2ccccc2)oc2cc(O)c(O)c(O)c12 [Baicalein] | 0.599 | 0.956 | 0.653 | 0.944 | 0.767 | 0.926 | 0.88 | 0.91 | 0.918 | 1.05 |
| COc1ccc(-c2nc(-c3cc(C(F)(F)F)cc(C(F)(F)F)c3)n(Cc3ccc(C(N)=O)cc3)c2-c2ccc(OC)cc2)cc1 [Apoptozole] | 0.992 | 1.01 | 1.01 | 1.03 | 1.05 | 1.21 | 1.06 | 1.36 | 0.966 | 0.976 |
| O=c1ccc2ccc(O)cc2o1 [7-Hydroxycoumarin] | 1.06 | 1.06 | 1.05 | 0.997 | 1.11 | 1.01 | 1.07 | 1.15 | 0.986 | 1.05 |
| C[C@H]1[C@H](C)CC[C@]2(C(=O)O)CC[C@]3(C)C(=CC[C@@H]4[C@@]5(C)C[C@@H](O)[C@H](O)[C@@](C)(CO)[C@@H]5CC[C@]43C)[C@H]12 [Asiatic acid] | 0.974 | 1.01 | 0.904 | 1.07 | 1.03 | 0.961 | 1.15 | 1.06 | 0.846 | 1.03 |
| Oc1ccc(OCc2ccccc2)cc1 [Monobenzone] | 0.997 | 1.15 | 0.955 | 1.11 | 1.03 | 1.17 | 1.27 | 1.27 | 0.909 | 1.06 |
| CC(C)N(CCCCOCC(=O)NS(C)(=O)=O)c1cnc(-c2ccccc2)c(-c2ccccc2)n1 [Selexipag] | 1.04 | 1.01 | 1.07 | 1.07 | 1.05 | 1.12 | 1.14 | 1.11 | 1.1 | 1.09 |
| COC1=CC(=O)c2ccccc2C1=O [2-Methoxynaphthoquinone] | 1.01 | 1.03 | 0.993 | 1.05 | 1.06 | 1.06 | 1.14 | 1.19 | 0.946 | 1.07 |
| NC(=O)N/N=C/c1ccc([N+](=O)[O-])o1 [Furacilin] | 1.06 | 1.02 | 0.909 | 1.06 | 1.14 | 1.03 | 1.15 | 1.16 | 0.927 | 1.04 |
| CC(=O)O[C@H]1C[C@@]2(C)[C@@H](C[C@@H](O)[C@H]3[C@@]4(C)CC[C@@H](O)[C@@H](C)[C@@H]4CC[C@@]32C)/C1=C(\CCC=C(C)C)C(=O)O [Fusidine] | 0.992 | 1.01 | 0.976 | 1.08 | 1.04 | 1.02 | 1.15 | 1.21 | 1.06 | 1.06 |
| CC1(C)OC(=O)C=C[C@]2(C)[C@H]3CC[C@@]4(C)[C@H](c5ccoc5)OC(=O)[C@H]5O[C@]54[C@]3(C)C(=O)C[C@@H]12 [Obacunone] | 1.07 | 1.03 | 1.06 | 1.08 | 1.12 | 1.07 | 1.11 | 1.09 | 0.979 | 1.05 |

| SMILES | normalised indicator fluorescence (hsa-mir-191 loop; [1]) | normalised indicator fluorescence (hsa-mir-191 loop; [2]) | normalised indicator fluorescence (hsa-mir-21 loop; [1]) | normalised indicator fluorescence (hsa-mir-21 loop; [2]) | normalised indicator fluorescence (hsa-mir-221 loop; [1]) | normalised indicator fluorescence (hsa-mir-221 loop; [2]) | normalised indicator fluorescence (hsa-mir-374a loop; [1]) | normalised indicator fluorescence (hsa-mir-374a loop; [2]) | normalised indicator fluorescence (hsa-mir-6850 loop; [1]) | normalised indicator fluorescence (hsa-mir-6850 loop; [2]) |
| --- | --- | --- | --- | --- | --- | --- | --- | --- | --- | --- |
| O=C(/C=C/C=C/c1ccc2c(c1)OCO2)N1CCCCC1 [Piperine] | 1.02 | 1.01 | 0.903 | 1.05 | 0.997 | 0.908 | 1.16 | 1.16 | 1.13 | 1.04 |
| CCNC(=O)c1noc(-c2cc(Cl)c(O)cc2O)c1-c1ccc(OC)cc1 | 1.05 | 1.04 | 1.06 | 1.06 | 1.06 | 0.964 | 1.1 | 1.17 | 1.03 | 1.05 |
| Nc1c(Br)cc(Br)cc1CN[C@H]1CC[C@H](O)CC1 [Ambroxol] | 0.949 | 1.04 | 0.88 | 1.17 | 1.04 | 1.02 | 1.16 | 1.12 | 0.965 | 1.06 |
| CC1=C[C@]2(O)O[C@@]3(CC2=C(C)C)[C@@H](C)CC[C@@H]13 [Curcumenol] | 1 | 1.02 | 1.06 | 1.04 | 1.01 | 1.31 | 1.08 | 1.33 | 1.02 | 0.985 |
| C[C@@H]1O[C@@H](O[C@H]2[C@H](Oc3cc(O)c4c(c3)O[C@H](c3ccc(O)cc3)CC4=O)O[C@H](CO)[C@@H](O)[C@@H]2O)[C@H](O)[C@H](O)[C@H]1O [Naringin] | 0.96 | 1.09 | 0.933 | 1.08 | 1.06 | 1.04 | 1.14 | 1.21 | 0.897 | 1.09 |
| C[C@H]1Oc2cc(cnc2N)-c2c(nn(C)c2C#N)CN(C)C(=O)c2ccc(F)cc21 [Lorlatinib] | 0.997 | 1.03 | 1.05 | 1.03 | 0.999 | 1.02 | 1.08 | 1.26 | 1.14 | 1.05 |
| C/C1=C/CC[C@H](C)C(=O)C[C@@H](C(C)C)C(=O)C1 [Curdione] | 1.05 | 1.02 | 1.04 | 1.09 | 1.05 | 1.16 | 1.07 | 1.26 | 1.14 | 1.06 |
| O=C(COc1ccc(Cl)cc1)NC1CCC(NC(=O)COc2ccc(Cl)cc2)CC1 (stereo not given) | 1.03 | 1.04 | 0.954 | 1.03 | 1.05 | 1.01 | 1.07 | 1.08 | 0.894 | 1.05 |
| C[C@H]1[C@H](C)CC[C@]2(C(=O)O[C@@H]3O[C@H](CO[C@@H]4O[C@H](CO)[C@@H](O[C@@H]5O[C@H](C)[C@H](O)[C@@H](O)[C@H]5O)[C@H](O)[C@H]4O)[C@@H](O)[C@H](O)[C@H]3O)CC[C@]3(C)C(=CC[C@@H]4[C@@]5(C)C[C@@H](O)[C@H](O)[C@@](C)(CO)[C@@H]5CC[C@]43C)[C@H]12 [Asiaticoside] | 1.02 | 1.03 | 0.968 | 0.996 | 0.992 | 1.03 | 1.09 | 1.16 | 1.03 | 1.11 |
| COC(=O)c1ccc([C@H]2c3[nH]c4ccccc4c3C[C@H](C(=O)OC)N2C(=O)CCl)cc1 | 1.05 | 1 | 0.974 | 1.02 | 0.997 | 1.09 | 1.01 | 1.39 | 1.09 | 1.03 |
| COc1ccc([C@@H]2OC[C@H]3[C@@H]2CO[C@@H]3c2ccc(O[C@@H]3O[C@H](CO)[C@@H](O)[C@H](O)[C@H]3O)c(OC)c2)cc1OC [Forsythin] | 1.06 | 1.04 | 0.926 | 0.988 | 0.939 | 1.04 | 1.09 | 1.09 | 0.927 | 1.07 |
| Cc1cc(C(C)(C)C)c(O)c(C(C)(C)C)c1 | 1.01 | 1.04 | 1.04 | 1 | 1.05 | 1.12 | 1.11 | 1.19 | 0.924 | 1.06 |
| CC1=NN(c2ccccc2)C(=O)C1 [Edaravone] | 1.06 | 1.11 | 1.07 | 1.04 | 1.05 | 1.04 | 1.06 | 1.12 | 1.05 | 1.05 |
| O=C(O)CCc1ccc(O)cc1O [Hydroumbellic acid] | 1.11 | 1.05 | 0.973 | 1.06 | 0.989 | 1.16 | 1.1 | 1.13 | 1.1 | 1.04 |
| COC(=O)C1=CC[C@@]23CC[C@@H]([C@@](C)(/C=C/C=C(\C)C(=O)O)OC2=O)[C@@]3(OC(C)=O)CC1 [Pseudolaric Acid B] | 1.02 | 0.949 | 1.02 | 0.979 | 0.969 | 0.93 | 0.998 | 1.19 | 1.03 | 1.03 |
| Cc1c(C)c2c(c(C)c1O)CCC(C)(C(=O)O)O2 (stereo not given) [Trolox] | 1.03 | 1.05 | 1.02 | 0.957 | 1.05 | 1.12 | 1.11 | 1.22 | 1.02 | 1.07 |
| Oc1cc(O)c2c(c1)O[C@H](c1ccc(O)c(O)c1)[C@@H](O)C2 [Cianidanol] | 1.01 | 1.07 | 0.93 | 1.06 | 1.16 | 1.07 | 1.26 | 1.17 | 1 | 1.07 |
| CC(C)=CCC[C@](C)(O[C@@H]1O[C@H](CO)[C@@H](O)[C@H](O)[C@H]1O)[C@H]1CC[C@]2(C)[C@@H]1[C@H](O)C[C@@H]1[C@@]3(C)CC[C@H](O)C(C)(C)[C@@H]3[C@@H](O[C@@H]3O[C@H](CO)[C@@H](O)[C@H](O)[C@H]3O[C@@H]3OC[C@@H](O)[C@H](O)[C@H]3O)C[C@]12C [Notoginsenoside R1] | 1.04 | 1.01 | 1 | 0.991 | 1.15 | 0.995 | 1.21 | 1.09 | 0.982 | 1.01 |
